# Results reported in the supplement of paper PMC9135407.
# Values joined by “and” are separate entries in the source; they are usually repeats but may differ in a detail not shown here. Equal values may be shown once. Where a name gives a salt, the structure may show the parent alone. Screen size: about 5,800 compounds; about 620 (11%) showed activity. For the sample, actives were picked, then their nearest neighbours and some compounds at random. Values without a mark were called inactive.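 The calls were made as follows: active = score above a cut-off or among the top three wells of a plate; in these data no inactive exceeds 0.85.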
# System: primary human hepatic stellate cells (donor 1)
# Test: scaled lipid accumulation score (0 = DMSO-like, 1 = nortriptyline-like); higher = stronger HSC inactivation (lipid re-accumulation), active = hit call of the paper
# Conditions: 48 h
# [1] = library stock concentration: 10 mM
# [2] = library stock concentration: 100 uM
# [3] = library stock concentration: 1 mM
# [4] = library stock concentration: 80 uM
# [5] = library stock concentration: 400 uM
# [6] = library stock concentration: 2 mM
# [7] = library stock concentration: 3.33 mM
smiles,measurement,setting,value
CC1/C=C/C=C/C=C/C=C/C=C/C=C/C=C/C(OC2O[C@H](C)[C@@H](O)[C@H](N)[C@@H]2O)CC(O)C(C(=O)O)C(O)CC(=O)CC(O)CC(O)CC(O)CC(=O)CCCC(=O)CC(=O)OC1C(C)CC(C)C(O)CC(=O)c1ccc(N)cc1 (some centres not stated),scaled lipid accumulation score,[1],≤ 0
CCN(CC)CC1CCCCN1CC(=O)N1c2ccccc2C(=O)Nc2cccnc21 (configuration not stated),scaled lipid accumulation score,[1],≤ 0 and ≤ -0.006
CCCCC/C=C\CC1OC1C/C=C\C/C=C\CCCC(=O)O (configuration not stated),scaled lipid accumulation score,[2],≤ -0.021
O=C(O)CCC/C=C\C[C@@H]1[C@@H](/C=C/[C@@H](O)COc2ccccc2)[C@H](O)C[C@@H]1O [16-phenoxy tetranor Prostaglandin F2.alpha.],scaled lipid accumulation score,[3],≤ 0
CCN1CCN(c2ccc(Nc3cc(N(C)C(=O)Nc4c(Cl)c(OC)cc(OC)c4Cl)ncn3)cc2)CC1,scaled lipid accumulation score,[4],≤ -0.009
same,scaled lipid accumulation score,[5],≤ -0.009
same,scaled lipid accumulation score,[6],0.01
same,scaled lipid accumulation score,[1],0.291
COc1ccc(-c2cc3nccn3c(Nc3ncccc3C(N)=O)n2)cc1OC,scaled lipid accumulation score,[4],0.088
same,scaled lipid accumulation score,[5],≤ -0.009
same,scaled lipid accumulation score,[6],0.133
same,scaled lipid accumulation score,[1],0.349
CCC[C@H](Nc1nc(-c2ccc(NC(=O)NCC)c(OC)c2)ncc1C)c1cccnc1 [CYT997 (Lexibulin)],scaled lipid accumulation score,[7],0.682
same,scaled lipid accumulation score,[1],0.758
C[N+](C)(C)CCO.[Cl-] [Choline chloride],scaled lipid accumulation score,[1],≤ -0.027
same,scaled lipid accumulation score,library stock concentration: 14.3 mM,≤ 0
C[N+](C)(C)CCO.[Cl-] [Choline Chloride],scaled lipid accumulation score,[7],≤ 0
same,scaled lipid accumulation score,[1],0.043
N#CC(=Cc1ccc2[nH]ccc2c1)C(N)=C(C#N)C#N,scaled lipid accumulation score,library stock concentration: 19.3 mM,0.606
COc1ccc(C2=N[C@@H](c3ccc(Cl)cc3)[C@H](c3ccc(Cl)cc3)N2C(=O)N2CCNC(=O)C2)c(OC(C)C)c1 [Nutlin-3a],scaled lipid accumulation score,[1],0.954 (active)
COc1ccc(C2=NC(c3ccc(Cl)cc3)C(c3ccc(Cl)cc3)N2C(=O)N2CCNC(=O)C2)c(OC(C)C)c1 (configuration not stated) [Nutlin-3a],scaled lipid accumulation score,[7],0.207
COc1ccc(C2=NC(c3ccc(Cl)cc3)C(c3ccc(Cl)cc3)N2C(=O)N2CCNC(=O)C2)c(OC(C)C)c1 (configuration not stated) [Nutlin-3b],scaled lipid accumulation score,[7],≤ -0.009
same,scaled lipid accumulation score,[1],≤ 0
COc1ccc(C2=N[C@@H](c3ccc(Cl)cc3)[C@@H](c3ccc(Cl)cc3)N2C(=O)N2CCNC(=O)C2)c(OC(C)C)c1,scaled lipid accumulation score,[3],≤ 0
COc1ccc(C2=N[C@@H](c3ccc(Cl)cc3)[C@@H](c3ccc(Cl)cc3)N2C(=O)N2CCNC(=O)C2)c(OC(C)C)c1 [Nutlin-3],scaled lipid accumulation score,[7],0.168
same,scaled lipid accumulation score,[1],0.829
CCCCCCCCCCCCCCCCCCOCC(O)COP(=O)([O-])OCC[N+](C)(C)C (configuration not stated),scaled lipid accumulation score,[3],≤ 0
CCCCCCCCCCCCCCCCCC(=O)OCC [Stearic Acid ethyl ester],scaled lipid accumulation score,[3],≤ 0
c1ccc2c(c1)CCCc1cc(NCCN3CCOCC3)nnc1-2,scaled lipid accumulation score,,0.038
O=C(NCCN1CCOCC1)c1ccc(Cl)cc1 [Moclobemide],scaled lipid accumulation score,,0.059
same,scaled lipid accumulation score,[1],0.047
O=C1C(Cl)=C(NCCN2CCOCC2)C(=O)c2ncccc21,scaled lipid accumulation score,[1],1.04 (active)
O=C(NCCN1CCOCC1)c1ccc(Cl)cc1,scaled lipid accumulation score,[7],≤ 0
same,scaled lipid accumulation score,[1],≤ 0
O=C(NCCN1CCOCC1)c1ccc(Cl)cc1 [4-Chloro-N-(2-morpholin-4-yl-ethyl)-benzamide],scaled lipid accumulation score,[1],≤ 0
CN1Cc2sccc2C(c2ccc(O)c(O)c2)C1 (configuration not stated),scaled lipid accumulation score,[1],0.005
CC(=O)N[C@@H](CSC/C=C(\C)CC/C=C(\C)CCC=C(C)C)C(=O)O [Acetyl (N)-s-farnesyl-l-cysteine],scaled lipid accumulation score,library stock concentration: 13.6 mM,≤ -0.021
CC(=O)N[C@@H](CSC/C=C(\C)CC/C=C(\C)CCC=C(C)C)C(=O)O [N-acetyl-S-farnesyl-L-Cysteine],scaled lipid accumulation score,[3],≤ 0
CS(=O)(=O)Nc1c(O)ccc2c1CCCC2C1=NCCN1 (configuration not stated),scaled lipid accumulation score,[1],0.027
COc1cc(C=C(C#N)C(N)=O)cc(CSc2nc3ccccc3s2)c1O [Tyrphostin AG-825],scaled lipid accumulation score,library stock concentration: 12.6 mM,0.042
Cc1cnc(Nc2ccc(OCCN3CCCC3)cc2)nc1Nc1cccc(S(=O)(=O)NC(C)(C)C)c1,scaled lipid accumulation score,[4],0.07
same,scaled lipid accumulation score,[5],0.23
same,scaled lipid accumulation score,[6],0.765
same,scaled lipid accumulation score,[7],0.703
same,scaled lipid accumulation score,[1],0.345 and 0.579
c1cc(-c2cnn3cc(-c4ccc(OCCN5CCCCC5)cc4)cnc23)ccn1 [Dorsomorphin],scaled lipid accumulation score,[4],≤ 0
same,scaled lipid accumulation score,[5],≤ 0
same,scaled lipid accumulation score,[6],0.557
same,scaled lipid accumulation score,[1],0.469
c1ccc(-c2cnc(Nc3ccc(OCCN4CCCC4)cc3)s2)cc1 [Flt-3 Inhibitor III],scaled lipid accumulation score,[7],1.17 (active)
"c1cc(-c2cnn3cc(-c4ccc(OCCN5CCCCC5)cc4)cnc23)ccn1 [AMPK Inhibitor, Compound C]",scaled lipid accumulation score,[7],≤ 0
CCCCC[C@H](O)C/C=C1/C(=O)C[C@H](O)[C@@H]1C/C=C\CCCC(=O)O [.DELTA.12-Prostaglandin D2],scaled lipid accumulation score,[3],≤ 0
CCCCC/C=C\C/C=C\CC/C=C\CCCC(=O)O [Pinolenic Acid],scaled lipid accumulation score,[3],0.009
NC(=O)N1C(=O)/C(=C(\O)c2cccs2)c2cc(Cl)ccc21 [Tenidap],scaled lipid accumulation score,[1],≤ -0.001
O=C(O)c1cc(O)c2ccc(Cl)cc2n1 [7-Chlorokynurenic acid],scaled lipid accumulation score,[1],0.023
Cc1cnc(-c2ccccc2C(C)C)nc1NCc1ccc(-n2ccnn2)cc1,scaled lipid accumulation score,[7],≤ -0.009
same,scaled lipid accumulation score,[1],≤ 0
Nc1cc(N2CCCCC2)nc(N)[n+]1OS(=O)(=O)[O-] [Minoxidil sulfate],scaled lipid accumulation score,library stock concentration: 17.3 mM,≤ -0.021
C=CCCCCCCCCC(=O)O [Undecylenic acid],scaled lipid accumulation score,library stock concentration: 10.9 mM,≤ 0
O=S(=O)(c1cccc2c(I)cccc12)N1CCCNCC1 [listing 1 of 2 here],scaled lipid accumulation score,[4],≤ -0.001
same,scaled lipid accumulation score,[5],≤ -0.001
same,scaled lipid accumulation score,[6],0.204
O=S(=O)(c1cccc2cnccc12)N1CCCNCC1 [Fasudil],scaled lipid accumulation score,library stock concentration: 6.9 mM,≤ -0.006
O=c1[nH]ccc2c(S(=O)(=O)N3CCCNCC3)cccc12 [HA 1100 hydrochloride],scaled lipid accumulation score,[1],≤ -0.001
CC1CN(S(=O)(=O)c2cccc3cnccc23)CCN1 (configuration not stated),scaled lipid accumulation score,[1],0.164
"O=S(=O)(c1cccc2c(I)cccc12)N1CCCNCC1 [ML-7, Hydrochloride]",scaled lipid accumulation score,[7],0.25
O=S(=O)(c1cccc2cnccc12)N1CCCNCC1,scaled lipid accumulation score,[1],0.257
O=S(=O)(c1cccc2cnccc12)N1CCCNCC1 [Fasudil (HA-1077) HCl],scaled lipid accumulation score,[7],≤ 0
same,scaled lipid accumulation score,[1],0.14
O=S(=O)(c1cccc2c(Cl)cccc12)N1CCCNCC1 [listing 1 of 2 here],scaled lipid accumulation score,library stock concentration: 15.4 mM,0.912 (active)
O=S(=O)(c1cccc2c(Cl)cccc12)N1CCCNCC1 [listing 2 of 2 here],scaled lipid accumulation score,[1],1.02 (active)
O=S(=O)(c1cccc2c(I)cccc12)N1CCCNCC1 [listing 2 of 2 here],scaled lipid accumulation score,[1],0.931 (active)
O=S(=O)(c1cccc2cnccc12)N1CCCNCC1 [Fasudil hydrochloride],scaled lipid accumulation score,[1],0.07
O=S(=O)(c1cccc2cnccc12)N1CCNCC1,scaled lipid accumulation score,[1],0.248
NCCNS(=O)(=O)c1cccc2c(Cl)cccc12 [A3 hydrochloride],scaled lipid accumulation score,[1],≤ 0
COCCOc1cc2nc[nH]c(=O)c2cc1OCCOC,scaled lipid accumulation score,[1],0.018
CCCCC[C@H](O)/C=C/[C@H]1C=CC(=O)[C@@H]1CCCCCCC(=O)O [Prostaglandin A1],scaled lipid accumulation score,[3],0.022 and 0.047
Nc1nc2c([nH]c(=O)n2[C@H]2C[C@H](O)[C@@H](CO)O2)c(=O)[nH]1 [8-hydroxy-2'-deoxy Guanosine],scaled lipid accumulation score,[3],≤ 0
C[C@@H]1CC(=O)NN=C1c1ccc(NN=C(C#N)C#N)cc1,scaled lipid accumulation score,[1],0.073
C[C@@H]1CC(=O)NN=C1c1ccc(NN=C(C#N)C#N)cc1 [Levosimendan],scaled lipid accumulation score,[7],≤ 0
same,scaled lipid accumulation score,[1],≤ 0
Cc1ccccc1/C=C/C1=NCCN1 [Metrazoline oxalate],scaled lipid accumulation score,[1],0.381
"CCCCCC(=O)/C=C/C=C\CCCCCCCC(=O)O [13-Keto-octadeca-9Z,11E-dienoic acid]",scaled lipid accumulation score,[2],0.012
"O=Cc1c2[nH]c3ccccc3c2cc2[nH]c3ccccc3c12 [6-Formylindolo [3,2-B] carbazole]",scaled lipid accumulation score,[3],≤ -0.02
NC(C(=O)O)c1ccc(C(=O)O)c(C(=O)O)c1 (configuration not stated),scaled lipid accumulation score,[1],≤ -0.006
Cc1c(NC(=O)OC[C@@H]2COCCN2)cn2ncnc(Nc3ccc4c(cnn4Cc4cccc(F)c4)c3)c12.Cl,scaled lipid accumulation score,[7],1.15 (active)
same,scaled lipid accumulation score,[1],1.2 (active)
CN(C)c1cc2c(Nc3ccc4c(cnn4Cc4ccccc4)c3)ncnc2cn1,scaled lipid accumulation score,[1],0.524
Cc1nc2ccc(NC(=O)Nc3ccnc4cccnc34)cc2o1,scaled lipid accumulation score,[1],≤ -0.006
CC(=O)[C@]1(O)Cc2c(O)c3c(c(O)c2[C@@H](O[C@H]2C[C@H](N)[C@H](O)[C@H](C)O2)C1)C(=O)c1ccccc1C3=O [Idarubicin],scaled lipid accumulation score,library stock concentration: 4 mM,0.387
same,scaled lipid accumulation score,[1],≤ -0.07
CC(=O)[C@]1(O)Cc2c(O)c3c(c(O)c2[C@@H](O[C@H]2C[C@H](N)[C@H](O)[C@H](C)O2)C1)C(=O)c1ccccc1C3=O,scaled lipid accumulation score,[1],0.372
CC(=O)[C@]1(O)Cc2c(O)c3c(c(O)c2[C@@H](O[C@H]2C[C@H](N)[C@H](O)[C@H](C)O2)C1)C(=O)c1ccccc1C3=O [Idarubicin HCl],scaled lipid accumulation score,[7],0.288
same,scaled lipid accumulation score,[1],0.179
CCCCN1CCC(CCC(=O)c2cc(Cl)c(N)cc2OC)CC1,scaled lipid accumulation score,[1],0.511
COc1cc(COc2cc(N)c(Cl)cc2C(=O)CCC2CCN(CCNS(C)(=O)=O)CC2)cc(OC)c1.Cl,scaled lipid accumulation score,[1],1.06 (active)
COc1cc(N)c(Cl)cc1C(=O)CCC1CCN(CCNS(C)(=O)=O)CC1,scaled lipid accumulation score,[1],≤ 0
